Laboratory results: PMC4336329 (PLoS ONE, 2015)
The campaign covered roughly 310,000 compounds. About 14,000 (4.5%) showed an effect of 50% or more. Effects have a minus sign here. The entries come from a sample that favours strong results as a whole.

Target: human ether-à-go-go-related gene (hERG) potassium channel (human, UniProt Q12809)
Assay: primary screen, population patch clamp on CHO cells stably expressing hERG; higher = less effect of the substance
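Further: peak tail current of the secondary pulse compared with the same well before compound.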

human ether-à-go-go-related gene (hERG) potassium channel, sequence (Q12809 whole entry, looked up): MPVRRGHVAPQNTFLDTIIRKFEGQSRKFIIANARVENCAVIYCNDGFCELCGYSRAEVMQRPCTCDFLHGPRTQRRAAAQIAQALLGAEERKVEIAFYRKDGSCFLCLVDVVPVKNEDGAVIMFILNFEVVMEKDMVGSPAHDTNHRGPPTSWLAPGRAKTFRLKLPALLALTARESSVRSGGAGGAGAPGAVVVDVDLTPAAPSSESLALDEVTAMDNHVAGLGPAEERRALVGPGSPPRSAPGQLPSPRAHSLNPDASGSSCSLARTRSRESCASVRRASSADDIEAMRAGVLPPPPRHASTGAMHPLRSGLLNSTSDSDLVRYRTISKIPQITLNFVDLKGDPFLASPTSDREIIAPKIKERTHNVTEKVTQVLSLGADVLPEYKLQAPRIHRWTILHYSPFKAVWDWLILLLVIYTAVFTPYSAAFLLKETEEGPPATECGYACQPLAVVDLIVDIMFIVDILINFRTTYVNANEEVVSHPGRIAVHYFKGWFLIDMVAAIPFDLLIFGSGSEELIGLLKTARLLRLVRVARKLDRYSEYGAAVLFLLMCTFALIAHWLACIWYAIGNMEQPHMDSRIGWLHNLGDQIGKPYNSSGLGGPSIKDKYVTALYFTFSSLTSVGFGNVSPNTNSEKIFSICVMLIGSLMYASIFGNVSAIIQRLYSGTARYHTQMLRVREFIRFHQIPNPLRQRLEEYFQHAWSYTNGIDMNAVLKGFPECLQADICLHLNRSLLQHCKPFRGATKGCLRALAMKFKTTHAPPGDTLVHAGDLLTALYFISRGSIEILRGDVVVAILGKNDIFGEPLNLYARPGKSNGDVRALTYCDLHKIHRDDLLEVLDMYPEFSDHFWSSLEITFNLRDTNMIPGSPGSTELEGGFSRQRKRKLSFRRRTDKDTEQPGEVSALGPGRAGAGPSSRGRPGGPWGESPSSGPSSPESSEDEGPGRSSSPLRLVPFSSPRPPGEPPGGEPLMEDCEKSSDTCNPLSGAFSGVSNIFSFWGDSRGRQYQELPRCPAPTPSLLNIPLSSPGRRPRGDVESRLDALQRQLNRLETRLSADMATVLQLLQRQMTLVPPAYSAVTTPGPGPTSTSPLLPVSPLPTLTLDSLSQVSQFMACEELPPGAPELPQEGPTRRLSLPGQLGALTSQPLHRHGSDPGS

Row | SMILES | hERG current change (%, negative = inhibition) at 10uM
1 | C[C@]12C(=O)N(c3ccc(Cl)cc3)C(=O)N1[C@@H]1c3ccccc3OC[C@@H]1[C@H]2c1ccccc1 | 8.19%
2 | C=CCc1cc(OC)ccc1OCC(O)CN1CCN(c2ccc(OC)cc2)CC1 (stereo not drawn) | -59.7%
3 | Cc1cccc(C)c1OCC(O)Cn1c2ccccc2c2ccccc21 (stereo not drawn) | 6.83%
4 | COc1ccc(CCN(C)CC(O)c2ccccc2)cc1OC.O=C(O)C(=O)O (stereo not drawn) | -32.2%
5 | COc1ccc(-c2nnc3ccc(SCC(=O)N4CCCC4)nn23)cc1 | -15.2%
6 | O=C(CCNS(=O)(=O)c1cccc2nonc12)N1CCN(c2cccc(Cl)c2)CC1 | -50.6%
7 | CC(C)C(=O)Nc1c2c(nc3c1CCC3)CCCC2 | 5.23%
8 | COc1cccc(CN(C)CC(=O)NCc2ccc(C)cc2)c1.O=C(O)C(=O)O | -49.3%
9 | O=C(CC1C(=O)NCCN1Cc1ccccc1)NCCN1CCCCC1=O (stereo not drawn) | 19.1%
10 | CCOC(=O)C1(Cc2ccc(Cl)cc2)CCN(C(=O)C2CCCO2)CC1 (stereo not drawn) | -33.2%
11 | Cc1cccc(Cn2c(Cc3ccccc3)nc3ccccc32)c1 | -24.6%
12 | Cc1ccc(/C=C2\C(=O)Nc3ccccc32)o1 | 5.04%
13 | COc1ccc(CCN(C)C2CCCN(S(=O)(=O)c3ccc(C)cc3)C2)cc1OC (stereo not drawn) | -78%
14 | O=S(=O)(NCC(c1cccnc1)N1CCN(c2ccc(F)cc2)CC1)c1cccs1 (stereo not drawn) | -71.7%
15 | Cc1ccc(/C=C/C(=O)N2CCCC(C(N)=O)C2)o1 (stereo not drawn) | -8.59%
16 | COc1cc(CN2CCC(CO)(CCOc3ccccc3)CC2)cc(OC)c1 | -67.3%
17 | Cc1cc(C)c(NC(=O)Cn2cc3c(n2)CCCC3)c(C)c1 | 10.4%
18 | COc1ccc(C(=O)N2CCN(CCCc3ccccc3)CC2)cc1OC.O=C(O)C(=O)O | -73.3%
19 | CC(=O)c1ccc(NC(=S)N(C)C2CCN(C)CC2)cc1 | -4.16%
20 | Cl.FC(F)(F)c1ccc(CN2CCNCC2)cc1 | 0.155%
21 | O=C(COc1ccc(Br)cc1)NCc1ccccn1 | -8.53%
22 | CCn1c(CNC(=O)c2cccnc2)cc2ccccc21 | 2.41%

Row | SMILES | hERG current change (%, negative = inhibition) at 10uM
23 | CCOC(=O)c1c(NC(=O)CCc2ccc(CC)o2)sc(C)c1C | 1.97%
24 | CCOC(=O)Cc1csc(NC(=S)NC(=O)c2ccc(F)cc2)n1 | 11.9%
25 | COc1ccccc1NC(=O)C1=C(C)Nc2nnnn2C1c1cc(Br)ccc1OC (stereo not drawn) | -0.22%
26 | COc1ccc(/C=N/NC(=O)c2c(C)nc3ccc(Br)cn23)cc1OC | -0.597%
27 | Cc1nnc(SCCN2CCOCC2)n1-c1cccc(Cl)c1.O=C(O)C(=O)O | -4.95%
28 | Cc1ccccc1NC(=S)N/N=C1\CC(C)(C)Oc2ccc(O)cc21 | 42.1%
29 | CCn1c(SCC(=O)c2cccs2)nnc1-c1ccco1 | -2.68%
30 | COc1ccc(NC(=O)c2cc3ccccc3[nH]2)cc1 | 15.4%
31 | COc1cc(C(=O)NCC(=O)N/N=C/c2c(C)[nH]c3ccccc23)cc(OC)c1OC | 15.7%
32 | COc1ccc(NC(C)=O)cc1C#N | 19.3%
33 | O=C(NCCc1ccccc1)c1ccc(CS(=O)(=O)Cc2ccccc2F)o1 | -19.7%
34 | COc1ccc(Cn2nnnc2C(c2cc3cc(C)ccc3[nH]c2=O)N2CCOCC2)cc1 (stereo not drawn) | -50.2%
35 | CCN(CC(=O)Nc1ccc(NC(C)=O)cc1)C(=O)C1CCCN(C(=O)c2ccc(Cl)cc2)C1 (stereo not drawn) | -3.75%
36 | COc1ccc(C(=O)CN2C3=NCCCN3c3ccccc32)cc1OC | -36.5%
37 | CCn1c(SCC(=O)C(C)(C)C)nnc1-c1cccnc1 | -0.363%
38 | O=C(Cn1cc(C(=O)C2CCCCC2)c2ccccc21)NCC1CCCO1 (stereo not drawn) | -14.8%
39 | CCc1c(C)nc2ncnn2c1N1CCCC(C(=O)NCc2ccc3c(c2)OCO3)C1 (stereo not drawn) | -37.4%
40 | COc1ccc([N+](=O)[O-])cc1NC(=O)Nc1ccc(OC)c(OC)c1 | 8.37%
41 | CC1(C)COC(Nc2ccc(Cl)cc2)=N1 | -35.8%
42 | CCC1CCCCN1C(=O)c1ccc2c(c1)C(=O)N(c1ccc(C)cc1)C2=O (stereo not drawn) | -8.83%
43 | COc1cc(C(=O)N(CCc2ccccc2)C2=CC3CCC(C2)N3C)cc(OC)c1OC.Cl.O (stereo not drawn) | -29.2%
44 | COc1ccc2c(CC(=O)OCC(=O)c3ccc(F)cc3)coc2c1 | 6.5%

Row | SMILES | hERG current change (%, negative = inhibition) at 10uM
45 | CC(=O)c1c(-c2ccc(C)cc2)nc2c3ccccc3ccn12 | 10.2%
46 | CN(CCc1ccccn1)C(=O)c1cccnc1Oc1ccccc1 | 11.3%
47 | Cc1ccc(NC2=NC(=S)N(CC#N)C23CCCCC3)cc1 | -6.19%
48 | CC(C)NC(=O)CCCc1cn(C)c2ccccc12 | 18.1%
49 | Br.CCCn1c(=N)n(CC(=O)O)c2ccccc21 | -5.8%
50 | CC1(C)NC(=O)N(CC(=O)NNC(=O)c2ccccc2F)C1=O | 3.42%
51 | CCOc1ccc(CC(=O)N/N=C/c2cccnc2)cc1OCC | 14%
52 | Cc1ccccc1-c1cc(C(=O)NCc2cccs2)n(CC2CC(c3cccnc3)=NO2)n1 (stereo not drawn) | -26.2%
53 | O=C(CS(=O)c1cccc(C(F)(F)F)c1)Nc1ccc(Cl)cc1Cl (stereo not drawn) | 8.83%
54 | Cc1cc(OC(=O)c2ccc(S(=O)(=O)N(C)C)cc2)c([N+](=O)[O-])c(=O)[nH]1 | 10.6%
55 | O=C(Cc1ccccc1)N/N=C/c1ccccc1Cl | 2.14%
56 | Cc1ccc(C)c(-c2ccc(=O)n(Cc3c(F)cccc3Cl)n2)c1 | 3.88%
57 | CCc1ccc(CN2CCC(n3nccc3NC(=O)c3ccccc3Cl)CC2)cc1 | -84.4%
58 | CC(=O)N1CC2(C)CN(C(C)=O)CC(C)(C1)C2 | 23.8%
59 | CCCCN(CCCC)C(=O)CCS(=O)(=O)c1ccc2c(c1)n(C)c(=O)c(=O)n2C | -69.2%
60 | Cc1onc(-c2c(F)cccc2Cl)c1C(=O)Nc1c(C)n(C)n(-c2ccccc2)c1=O | 0.00478%
61 | Cn1c(=O)c2ccccc2n(Cc2ccccc2Cl)c1=O | 0.661%
62 | CCN(CC)CCCN1C(=O)C(O)=C(C(=O)c2sc(C)nc2C)C1c1ccco1 (stereo not drawn) | -0.605%
63 | CC(Oc1ccc(F)cc1)C(=O)Nc1cc(S(=O)(=O)N2CCCCC2)ccc1N1CCOCC1 (stereo not drawn) | -5.21%
64 | COc1ccc(N(C)C(=O)c2cn(CC(C)C)c(=O)c3cc(OC)c(OC)cc23)cc1 | 8.8%
65 | CCn1cc([N+](=O)[O-])c(C(=O)Nc2ccc3c(c2)OCCO3)n1 | -9.69%
66 | Cc1ccc(-n2c(C)cc(C(=O)COC(=O)C3=NNC(=O)CC3)c2C)cc1 | -42.3%

Row | SMILES | hERG current change (%, negative = inhibition) at 10uM
67 | COC(=O)C1CCN(Cc2ccc(C)cc2)CC1 | -22.2%
68 | O=c1cc(Nc2ccc3c(c2)OCCO3)[nH]c(=O)n1-c1ccc(Br)cc1 | 14.3%
69 | Cc1cc(C)cc(C(=O)N(C)C2CCCN(Cc3ccccc3F)C2)c1 (stereo not drawn) | -13%
70 | Cc1ccc(NC(=O)CSc2nc(=O)n(CCCN3CCOCC3)c3c2CCCC3)cc1 | -45.5%
71 | O=c1[nH]c(=S)n(Cc2ccc(F)cc2)c(O)c1C=NCCCn1ccnc1 | -60.3%
72 | COc1ccc(S(=O)(=O)N2CCCCCC2)cc1C(=O)N(C)Cc1c(F)cccc1Cl | -49.8%
73 | CCn1c(CNC(=O)c2ccc(Cl)cc2)nnc1SCC(=O)NC1=NCCS1 | 18%
74 | COc1cccc(CNC(=O)C2CSC3(C)CCC(=O)N23)c1 (stereo not drawn) | 6.82%
75 | O=C(c1cc(-c2ccc(F)cc2)nc2ccccc12)N1CCN(C2CCS(=O)(=O)C2)CC1 (stereo not drawn) | -69%
76 | COc1ccc(N2CCN(C(c3cccs3)C(C)NS(C)(=O)=O)CC2)cc1 (stereo not drawn) | 7.84%
77 | O=C(NCc1cccnc1)C1CCC(CNS(=O)(=O)c2cccc3nsnc23)CC1 (stereo not drawn) | -9.63%
78 | CCC(Oc1ccccc1)C(=O)Nc1cc(Cl)ccc1-n1cncn1 (stereo not drawn) | -14.1%
79 | CCc1nc2ccc(C(=O)N3CCN(c4ccc([N+](=O)[O-])cc4)CC3)cc2nc1CC | -72.1%
80 | Cc1ccc(C(=O)N/C(=C\c2cccnc2)C(=O)N2CCCC2)cc1 | -1.72%
81 | Cc1cccc(N(C(=O)c2csnn2)C(C(=O)NCc2ccccc2)c2ccncc2)c1 (stereo not drawn) | -18.7%
82 | COc1ccc(Cl)cc1NC(=O)COc1ccc(S(=O)(=O)N2CCOCC2)cc1C | 10.8%
83 | O=C(NCCc1ccccc1F)/C(=C/c1cccnc1)NC(=O)c1ccccc1 | -52.2%
84 | COc1ccc(OCCn2ccnc2C)cc1.O=C(O)C(=O)O | -0.197%
85 | O=C(/C=C/c1cn(CC(O)CN2CCCCC2)c2ccccc12)c1cccs1 (stereo not drawn) | -54.4%
86 | O=C(CN1CCN(S(=O)(=O)c2ccc(Cl)cc2)CC1)NCc1cccs1 | -59.1%
87 | COc1ccc(NC(=O)CSc2nc3ccccc3c(=O)n2CCNC(C)=O)cc1 | -73.6%
